# Measurements taken from publication PMC7862700, “An all-to-all approach to the identification of sequence-specific readers for epigenetic DNA modifications on cytosine”.
# Key:
# Experiment in all cases: DAPPL (digital affinity profiling via proximity ligation, sequencing); 10 mM Tris-HCl pH 7.5, 50 mM NaCl, 1 mM DTT, 4% glycerol, room temperature, 30 min; GST-TFs on glutathione beads, 16-mer random dsDNA library, 0.1% formaldehyde crosslink after washing; high values mean tight binding
# Details in all cases: protein: recombinant; tags: N-terminal GST; dsDNA, one strand shown
# [1] = molecular target: T1, FLI1 (Homo sapiens, UniProt Q01543 1-452)
# T1 sequence: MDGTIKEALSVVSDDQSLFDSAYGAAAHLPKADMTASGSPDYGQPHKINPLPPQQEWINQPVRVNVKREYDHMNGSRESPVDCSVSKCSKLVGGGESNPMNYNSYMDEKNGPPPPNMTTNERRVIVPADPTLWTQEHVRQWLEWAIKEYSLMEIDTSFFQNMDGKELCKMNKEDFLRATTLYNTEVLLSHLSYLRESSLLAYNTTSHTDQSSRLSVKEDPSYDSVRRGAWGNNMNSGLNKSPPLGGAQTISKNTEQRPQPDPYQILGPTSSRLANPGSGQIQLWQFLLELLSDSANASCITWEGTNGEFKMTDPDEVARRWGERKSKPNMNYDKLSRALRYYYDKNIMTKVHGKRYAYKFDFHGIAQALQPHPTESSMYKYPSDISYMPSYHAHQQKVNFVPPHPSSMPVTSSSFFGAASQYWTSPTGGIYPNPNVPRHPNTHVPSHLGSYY
# How it was run: (§1)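 Human transcription factors were made in yeast as GST fusions, captured on glutathione beads and barcoded with DNA. With a tag-only sample included, the pool was incubated with 200 nmole of a random double-stranded 16-mer DNA library in Tris/NaCl/DTT/glycerol buffer at room temperature for 30 min, then crosslinked with 0.1% formaldehyde after washing, ligated by proximity, amplified and sequenced. For binding signal, each hexamer's read frequency for a factor is divided by its frequency for the tag-only sample.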
# [2] = molecular target: T2, ELK1 (Homo sapiens, UniProt P19419 1-428)
# T2 sequence: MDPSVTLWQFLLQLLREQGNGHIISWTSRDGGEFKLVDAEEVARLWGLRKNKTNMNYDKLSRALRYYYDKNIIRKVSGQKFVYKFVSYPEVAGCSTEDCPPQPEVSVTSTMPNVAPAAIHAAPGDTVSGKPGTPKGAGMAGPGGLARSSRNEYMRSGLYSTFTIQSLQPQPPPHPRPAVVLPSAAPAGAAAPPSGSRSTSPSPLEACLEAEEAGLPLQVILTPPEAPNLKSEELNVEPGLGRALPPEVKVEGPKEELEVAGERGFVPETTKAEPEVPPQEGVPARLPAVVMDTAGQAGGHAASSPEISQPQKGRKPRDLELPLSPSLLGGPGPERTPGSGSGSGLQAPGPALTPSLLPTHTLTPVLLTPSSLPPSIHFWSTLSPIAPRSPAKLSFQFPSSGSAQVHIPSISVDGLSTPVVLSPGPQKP
# How it was run: as §1
# [3] = molecular target: T3, GABPA (Homo sapiens, UniProt Q06546 1-454)
# T3 sequence: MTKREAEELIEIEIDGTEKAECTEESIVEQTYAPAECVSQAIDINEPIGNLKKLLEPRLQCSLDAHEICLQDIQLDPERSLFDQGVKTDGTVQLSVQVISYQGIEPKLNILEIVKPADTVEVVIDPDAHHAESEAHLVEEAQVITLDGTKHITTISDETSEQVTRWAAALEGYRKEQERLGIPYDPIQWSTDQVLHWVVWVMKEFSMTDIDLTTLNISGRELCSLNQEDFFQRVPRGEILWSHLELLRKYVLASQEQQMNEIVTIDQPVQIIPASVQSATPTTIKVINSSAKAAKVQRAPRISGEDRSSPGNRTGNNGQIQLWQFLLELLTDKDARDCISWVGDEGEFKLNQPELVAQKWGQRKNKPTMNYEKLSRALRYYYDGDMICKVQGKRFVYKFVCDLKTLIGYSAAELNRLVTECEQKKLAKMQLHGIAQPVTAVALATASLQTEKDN
# How it was run: as §1
# [4] = molecular target: T4, ERG (Homo sapiens, UniProt P11308 1-479)
# T4 sequence: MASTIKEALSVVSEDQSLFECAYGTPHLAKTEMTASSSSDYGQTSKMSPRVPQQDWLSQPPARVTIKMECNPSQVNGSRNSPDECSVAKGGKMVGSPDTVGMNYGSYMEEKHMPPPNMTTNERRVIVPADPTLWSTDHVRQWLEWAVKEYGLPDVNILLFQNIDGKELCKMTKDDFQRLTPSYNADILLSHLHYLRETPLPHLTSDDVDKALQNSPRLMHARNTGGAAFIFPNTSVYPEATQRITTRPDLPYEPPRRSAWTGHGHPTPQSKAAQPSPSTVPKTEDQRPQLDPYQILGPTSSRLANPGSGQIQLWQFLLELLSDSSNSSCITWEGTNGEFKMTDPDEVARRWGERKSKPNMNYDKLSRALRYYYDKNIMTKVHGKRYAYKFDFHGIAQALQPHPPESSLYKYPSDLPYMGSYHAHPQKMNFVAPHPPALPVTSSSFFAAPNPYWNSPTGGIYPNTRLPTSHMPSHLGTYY
# How it was run: as §1
# [5] = molecular target: ELF1 (Homo sapiens, UniProt P32519 1-619)
# ELF1, sequence (P32519 whole entry): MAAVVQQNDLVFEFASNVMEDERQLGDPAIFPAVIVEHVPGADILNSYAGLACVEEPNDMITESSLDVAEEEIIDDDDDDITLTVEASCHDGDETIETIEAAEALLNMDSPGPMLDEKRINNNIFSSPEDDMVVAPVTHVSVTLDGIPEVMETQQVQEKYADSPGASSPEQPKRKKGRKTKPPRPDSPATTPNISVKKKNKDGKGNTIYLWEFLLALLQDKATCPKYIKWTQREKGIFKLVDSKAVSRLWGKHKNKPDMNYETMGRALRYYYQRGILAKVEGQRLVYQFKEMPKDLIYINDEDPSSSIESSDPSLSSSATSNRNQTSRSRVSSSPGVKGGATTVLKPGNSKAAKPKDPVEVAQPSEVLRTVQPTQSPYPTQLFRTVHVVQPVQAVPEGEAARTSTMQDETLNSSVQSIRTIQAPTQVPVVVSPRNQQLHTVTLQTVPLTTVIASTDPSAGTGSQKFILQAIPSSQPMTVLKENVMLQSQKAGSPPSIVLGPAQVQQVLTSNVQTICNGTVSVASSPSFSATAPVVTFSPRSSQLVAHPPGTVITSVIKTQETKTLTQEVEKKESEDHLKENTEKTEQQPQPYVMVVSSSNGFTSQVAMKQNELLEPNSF
# How it was run: as §1
# [6] = molecular target: T5, EHF (Homo sapiens, UniProt Q9NZC4 1-300)
# T5 sequence: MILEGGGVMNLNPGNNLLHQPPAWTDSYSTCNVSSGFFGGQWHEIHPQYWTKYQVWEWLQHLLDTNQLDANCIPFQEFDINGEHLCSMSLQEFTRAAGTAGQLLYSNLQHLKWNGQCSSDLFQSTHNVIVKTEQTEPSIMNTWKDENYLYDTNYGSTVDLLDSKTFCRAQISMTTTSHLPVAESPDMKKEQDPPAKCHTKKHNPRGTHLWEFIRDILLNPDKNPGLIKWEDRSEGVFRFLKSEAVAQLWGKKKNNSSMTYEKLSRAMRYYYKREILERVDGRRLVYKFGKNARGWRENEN
# How it was run: as §1
# [7] = molecular target: SPI1 (Homo sapiens, UniProt P17947 1-270)
# How it was run: as §1
# [8] = molecular target: SPIB (Homo sapiens, UniProt Q01892 1-262)
# SPIB, sequence (Q01892 whole entry): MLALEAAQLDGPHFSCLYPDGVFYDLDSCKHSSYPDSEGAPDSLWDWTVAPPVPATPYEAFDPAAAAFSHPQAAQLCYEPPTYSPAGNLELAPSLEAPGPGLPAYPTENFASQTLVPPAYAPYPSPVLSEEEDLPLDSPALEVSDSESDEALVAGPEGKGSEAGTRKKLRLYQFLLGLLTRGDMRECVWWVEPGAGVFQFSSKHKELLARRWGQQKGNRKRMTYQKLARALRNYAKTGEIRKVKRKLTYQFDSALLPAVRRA
# How it was run: as §1
# [9] = molecular target: T6, ELK3 (Homo sapiens, UniProt P41970 1-407)
# T6 sequence: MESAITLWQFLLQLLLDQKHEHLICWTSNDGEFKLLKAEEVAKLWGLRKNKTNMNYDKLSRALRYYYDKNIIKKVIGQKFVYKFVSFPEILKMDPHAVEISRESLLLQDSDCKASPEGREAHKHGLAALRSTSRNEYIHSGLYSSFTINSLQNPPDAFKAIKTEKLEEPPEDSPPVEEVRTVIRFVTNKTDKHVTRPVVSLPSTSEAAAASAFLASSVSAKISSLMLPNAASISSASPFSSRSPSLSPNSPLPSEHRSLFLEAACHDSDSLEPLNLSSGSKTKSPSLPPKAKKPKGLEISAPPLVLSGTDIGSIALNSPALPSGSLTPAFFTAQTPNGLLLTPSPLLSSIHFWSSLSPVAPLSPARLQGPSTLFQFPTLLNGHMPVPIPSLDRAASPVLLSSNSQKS
# How it was run: as §1
# [10] = molecular target: T7, FEV (Homo sapiens, UniProt Q99581 1-238)
# T7 sequence: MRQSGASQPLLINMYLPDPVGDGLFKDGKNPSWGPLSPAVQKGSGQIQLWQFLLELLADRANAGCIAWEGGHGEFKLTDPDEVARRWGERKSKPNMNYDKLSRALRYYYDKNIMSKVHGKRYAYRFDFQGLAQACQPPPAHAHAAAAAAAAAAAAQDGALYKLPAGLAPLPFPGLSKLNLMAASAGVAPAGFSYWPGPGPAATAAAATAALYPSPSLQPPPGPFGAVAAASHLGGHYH
# How it was run: as §1
# [11] = molecular target: ETV5 (Homo sapiens, UniProt P41161 1-510)
# ETV5, sequence (P41161 whole entry): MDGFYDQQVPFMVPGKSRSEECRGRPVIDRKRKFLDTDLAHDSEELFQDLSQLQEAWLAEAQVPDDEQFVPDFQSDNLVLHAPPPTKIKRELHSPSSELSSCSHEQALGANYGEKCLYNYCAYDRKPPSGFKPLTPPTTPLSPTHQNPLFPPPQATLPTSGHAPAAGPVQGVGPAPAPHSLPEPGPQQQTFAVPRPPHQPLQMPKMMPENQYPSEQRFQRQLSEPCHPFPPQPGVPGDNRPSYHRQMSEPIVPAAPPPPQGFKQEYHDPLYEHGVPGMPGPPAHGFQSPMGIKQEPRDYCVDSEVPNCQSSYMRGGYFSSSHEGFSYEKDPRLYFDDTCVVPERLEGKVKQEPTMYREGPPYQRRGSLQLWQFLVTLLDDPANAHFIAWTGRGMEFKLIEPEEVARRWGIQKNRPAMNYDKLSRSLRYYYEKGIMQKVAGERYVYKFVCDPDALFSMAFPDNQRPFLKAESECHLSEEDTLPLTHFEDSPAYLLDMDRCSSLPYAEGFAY
# How it was run: as §1
# [12] = molecular target: T8, SPIC (Homo sapiens, UniProt Q8N5J4 1-248)
# T8 sequence: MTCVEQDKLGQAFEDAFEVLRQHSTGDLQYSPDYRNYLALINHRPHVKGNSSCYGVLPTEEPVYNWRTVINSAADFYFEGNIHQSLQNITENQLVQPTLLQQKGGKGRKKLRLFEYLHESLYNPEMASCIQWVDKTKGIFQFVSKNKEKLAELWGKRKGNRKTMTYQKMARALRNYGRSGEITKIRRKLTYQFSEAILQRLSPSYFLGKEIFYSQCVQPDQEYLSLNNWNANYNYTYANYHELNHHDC
# How it was run: as §1
# [13] = molecular target: ELF4 (Homo sapiens, UniProt Q99607 1-663)
# ELF4, sequence (Q99607 whole entry): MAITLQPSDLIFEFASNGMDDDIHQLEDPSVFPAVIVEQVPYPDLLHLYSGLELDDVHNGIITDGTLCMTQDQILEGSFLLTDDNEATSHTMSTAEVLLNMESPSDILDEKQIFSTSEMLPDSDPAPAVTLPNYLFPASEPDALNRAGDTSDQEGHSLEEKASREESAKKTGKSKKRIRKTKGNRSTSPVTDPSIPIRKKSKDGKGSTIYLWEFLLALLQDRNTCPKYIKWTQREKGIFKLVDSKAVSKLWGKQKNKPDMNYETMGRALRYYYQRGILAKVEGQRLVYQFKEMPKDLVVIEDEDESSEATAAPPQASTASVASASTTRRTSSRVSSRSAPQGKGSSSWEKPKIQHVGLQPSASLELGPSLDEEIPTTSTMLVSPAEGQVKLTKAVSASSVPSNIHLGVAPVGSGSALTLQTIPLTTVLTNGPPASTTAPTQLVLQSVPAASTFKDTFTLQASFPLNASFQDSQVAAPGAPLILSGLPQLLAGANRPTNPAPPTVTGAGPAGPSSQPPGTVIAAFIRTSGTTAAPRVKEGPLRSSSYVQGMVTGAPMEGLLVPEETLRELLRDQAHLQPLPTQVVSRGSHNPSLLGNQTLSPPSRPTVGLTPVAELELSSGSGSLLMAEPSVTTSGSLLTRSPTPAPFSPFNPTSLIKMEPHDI
# How it was run: as §1
# [14] = molecular target: T9, ELK4 (Homo sapiens, UniProt P28324-2 1-405)
# T9 sequence: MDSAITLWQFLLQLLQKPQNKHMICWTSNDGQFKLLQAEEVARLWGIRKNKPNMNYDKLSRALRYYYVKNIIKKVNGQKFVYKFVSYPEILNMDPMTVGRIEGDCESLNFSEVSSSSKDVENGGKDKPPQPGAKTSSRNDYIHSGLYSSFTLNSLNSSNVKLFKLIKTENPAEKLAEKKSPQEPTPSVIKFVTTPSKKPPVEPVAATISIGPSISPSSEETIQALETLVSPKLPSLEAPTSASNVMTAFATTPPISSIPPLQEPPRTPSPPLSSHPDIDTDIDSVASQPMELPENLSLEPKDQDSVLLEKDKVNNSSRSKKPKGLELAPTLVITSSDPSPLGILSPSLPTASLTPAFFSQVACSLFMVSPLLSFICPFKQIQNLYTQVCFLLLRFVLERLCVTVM
# How it was run: as §1
# [15] = molecular target: T10, ETV2 (Homo sapiens, UniProt O00321 1-342)
# T10 sequence: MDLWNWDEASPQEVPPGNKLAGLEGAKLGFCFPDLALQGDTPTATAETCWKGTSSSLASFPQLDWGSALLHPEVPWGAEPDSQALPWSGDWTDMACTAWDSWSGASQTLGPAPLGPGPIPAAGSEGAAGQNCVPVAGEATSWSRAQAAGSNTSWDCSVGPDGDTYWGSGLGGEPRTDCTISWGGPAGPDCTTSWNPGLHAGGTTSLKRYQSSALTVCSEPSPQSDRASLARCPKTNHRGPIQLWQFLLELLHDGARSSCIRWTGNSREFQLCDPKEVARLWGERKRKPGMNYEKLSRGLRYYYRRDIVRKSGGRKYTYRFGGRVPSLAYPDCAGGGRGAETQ
# How it was run: as §1
# [16] = molecular target: T11, ELF3 (Homo sapiens, UniProt P78545 1-371)
# T11 sequence: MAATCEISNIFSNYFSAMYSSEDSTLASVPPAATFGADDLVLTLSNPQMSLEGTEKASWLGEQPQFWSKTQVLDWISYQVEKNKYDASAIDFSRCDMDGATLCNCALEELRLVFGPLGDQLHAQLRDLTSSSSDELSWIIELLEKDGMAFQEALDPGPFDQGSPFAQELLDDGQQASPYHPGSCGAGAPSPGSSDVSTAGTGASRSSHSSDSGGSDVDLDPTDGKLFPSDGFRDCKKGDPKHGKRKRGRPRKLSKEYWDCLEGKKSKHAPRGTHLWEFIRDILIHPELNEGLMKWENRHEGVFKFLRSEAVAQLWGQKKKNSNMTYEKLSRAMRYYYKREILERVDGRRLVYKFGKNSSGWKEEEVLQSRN
# How it was run: as §1
# [17] = molecular target: CRX (Homo sapiens, UniProt O43186 1-299)
# CRX, sequence (O43186 whole entry): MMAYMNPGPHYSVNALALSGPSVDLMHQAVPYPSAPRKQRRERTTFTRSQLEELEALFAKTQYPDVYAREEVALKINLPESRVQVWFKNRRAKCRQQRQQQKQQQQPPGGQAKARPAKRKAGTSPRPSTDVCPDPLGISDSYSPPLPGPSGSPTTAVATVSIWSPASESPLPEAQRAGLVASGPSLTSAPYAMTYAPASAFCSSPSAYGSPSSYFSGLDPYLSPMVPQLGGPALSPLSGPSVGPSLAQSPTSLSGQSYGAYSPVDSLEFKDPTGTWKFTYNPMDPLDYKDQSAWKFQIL
# How it was run: as §1
# [18] = molecular target: ETV1 (Homo sapiens, UniProt P50549 1-477)
# ETV1, sequence (P50549 whole entry): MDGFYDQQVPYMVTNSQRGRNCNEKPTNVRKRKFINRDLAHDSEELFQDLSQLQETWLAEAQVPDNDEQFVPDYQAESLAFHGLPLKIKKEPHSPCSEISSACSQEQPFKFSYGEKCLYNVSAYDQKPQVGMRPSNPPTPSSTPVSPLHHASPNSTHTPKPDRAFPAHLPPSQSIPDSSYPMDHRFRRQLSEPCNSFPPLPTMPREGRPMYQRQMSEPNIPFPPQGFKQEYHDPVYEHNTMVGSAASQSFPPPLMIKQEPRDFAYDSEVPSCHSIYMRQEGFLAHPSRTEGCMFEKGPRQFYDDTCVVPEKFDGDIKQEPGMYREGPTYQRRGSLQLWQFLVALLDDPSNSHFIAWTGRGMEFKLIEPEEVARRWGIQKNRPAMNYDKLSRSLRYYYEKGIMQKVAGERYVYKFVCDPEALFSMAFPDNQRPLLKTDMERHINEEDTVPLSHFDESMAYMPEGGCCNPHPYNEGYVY
# How it was run: as §1
sequence,measurement,setting,value
TGCATA,binding signal,[1],"1.08 fold enrichment (6-mer frequency, TF over GST control)"
same,binding signal,[2],"1.11 fold enrichment (6-mer frequency, TF over GST control)"
same,binding signal,[3],"1.13 fold enrichment (6-mer frequency, TF over GST control)"
same,binding signal,[4],"1.11 fold enrichment (6-mer frequency, TF over GST control)"
same,binding signal,[5],"1.06 fold enrichment (6-mer frequency, TF over GST control)"
same,binding signal,[6],"1.16 fold enrichment (6-mer frequency, TF over GST control)"
same,binding signal,[7],"1.15 fold enrichment (6-mer frequency, TF over GST control)"
same,binding signal,[8],"1.11 fold enrichment (6-mer frequency, TF over GST control)"
same,binding signal,[9],"1.15 fold enrichment (6-mer frequency, TF over GST control)"
same,binding signal,[10],"1.13 fold enrichment (6-mer frequency, TF over GST control)"
same,binding signal,[11],"1.14 fold enrichment (6-mer frequency, TF over GST control)"
same,binding signal,[12],"1.17 fold enrichment (6-mer frequency, TF over GST control)"
same,binding signal,[13],"1.2 fold enrichment (6-mer frequency, TF over GST control)"
same,binding signal,[14],"1.13 fold enrichment (6-mer frequency, TF over GST control)"
same,binding signal,[15],"1.02 fold enrichment (6-mer frequency, TF over GST control)"
same,binding signal,[16],"1.03 fold enrichment (6-mer frequency, TF over GST control)"
same,binding signal,[17],"1.01 fold enrichment (6-mer frequency, TF over GST control)"
same,binding signal,[18],"1.07 fold enrichment (6-mer frequency, TF over GST control)"
